Records with an inconclusive call do not appear. Activity calls are given as the source filed them. How the source made its calls: active means hit-call score of the fitted dose curve at least 0.9, where 1 is the maximum; inconclusive means response in the unintended direction; inactive means score below 0.9.
The molecules below were run against Bile acid receptor (Homo sapiens) (UniProt Q96RI1) (assay: OT_FXR_FXRSRC1_1440: Odyssey Thera (OT) 24-hour HEK293T Protein-Complementation Assay for Farnesoid X receptor/SRC-1 Co-activator (AID 2283384)).
Method in brief: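 Measures ligand-driven FXR–SRC-1 co-activator recruitment in HEK293T via fragment complementation, fluorescence intensity at 24 h. DMSO served as negative control and baseline for gain-of-signal fitting.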

Chain of Bile acid receptor (Homo sapiens) (Q96RI1 whole entry, looked up, the tested form may be a part): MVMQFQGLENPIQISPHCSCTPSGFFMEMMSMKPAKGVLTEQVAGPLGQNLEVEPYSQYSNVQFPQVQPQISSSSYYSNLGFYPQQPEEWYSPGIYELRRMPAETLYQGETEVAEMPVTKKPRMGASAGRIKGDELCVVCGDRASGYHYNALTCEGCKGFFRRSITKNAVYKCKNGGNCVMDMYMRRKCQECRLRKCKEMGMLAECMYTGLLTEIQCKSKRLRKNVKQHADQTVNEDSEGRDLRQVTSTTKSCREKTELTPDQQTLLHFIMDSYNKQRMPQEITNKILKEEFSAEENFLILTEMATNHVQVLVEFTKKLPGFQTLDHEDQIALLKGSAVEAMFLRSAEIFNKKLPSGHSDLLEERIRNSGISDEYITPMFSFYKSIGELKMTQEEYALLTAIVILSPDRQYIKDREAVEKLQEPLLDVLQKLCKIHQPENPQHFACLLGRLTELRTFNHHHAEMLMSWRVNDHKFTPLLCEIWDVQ

Row | SMILES | outcome
1 | CN(C)Cc1cc(CN(C)C)c(O)c(CN(C)C)c1 | inactive
2 | CCC[Si](OC)(OC)OC | inactive
3 | CCCCCCCCC(CO)CCCCCC (stereo not drawn) | inactive
4 | O=C(O)c1ccc2c(c1)C(=O)OC2=O | inactive
5 | Cc1ccc(C)c(OCCCC(C)(C)C(=O)O)c1 | inactive
6 | N#Cc1ccc(C(c2ccc(C#N)cc2)n2cncn2)cc1 | inactive
7 | CCCCCC(=O)OCC | inactive
8 | CCC1COC(=O)O1 (stereo not drawn) | inactive
9 | CCCCNC(=S)NCCCC | inactive
10 | CCC(C)(O)CCCC(C)C (stereo not drawn) | inactive
11 | CCOC(=O)C1=NOC(c2ccccc2)(c2ccccc2)C1 | inactive

Each molecule was assayed against Retinoic acid receptor RXR-alpha (Homo sapiens) (UniProt P19793) (assay: OT_NURR1_NURR1RXRa_0480: Odyssey Thera (OT) 8-hour HEK293T Protein Complementation Assay for Nurr1/retinoid X receptor (RXR) (AID 2283385)).
Method in brief: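 Interaction of bait and prey reconstitutes a functional reporter, whose fluorescence was measured in HEK293T cells dosed with compound for 8 hours. Signal gain relative to DMSO defined the single endpoint.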

Chain of Retinoic acid receptor RXR-alpha (Homo sapiens) (P19793 whole entry, looked up, the tested form may be a part): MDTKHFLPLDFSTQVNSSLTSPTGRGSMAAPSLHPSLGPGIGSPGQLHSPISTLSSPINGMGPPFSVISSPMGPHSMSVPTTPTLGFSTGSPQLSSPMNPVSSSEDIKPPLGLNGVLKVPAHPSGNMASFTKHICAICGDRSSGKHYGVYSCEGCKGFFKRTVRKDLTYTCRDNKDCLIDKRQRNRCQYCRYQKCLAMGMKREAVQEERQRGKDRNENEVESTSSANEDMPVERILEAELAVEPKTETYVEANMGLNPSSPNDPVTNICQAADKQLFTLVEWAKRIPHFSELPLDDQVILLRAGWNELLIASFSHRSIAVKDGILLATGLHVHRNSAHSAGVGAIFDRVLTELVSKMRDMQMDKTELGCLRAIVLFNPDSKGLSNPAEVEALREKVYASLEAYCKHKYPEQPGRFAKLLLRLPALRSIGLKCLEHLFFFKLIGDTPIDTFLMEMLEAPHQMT

Row | SMILES | outcome | AC50
12 | Cc1c(C(=O)c2c[nH]n(C)c2=O)ccc(S(C)(=O)=O)c1C1=NOCC1 | inactive | 
13 | CC(=O)/C=C/C1C(C)=CCCC1(C)C (stereo not drawn) | inactive | 
14 | CCC[Si](OC)(OC)OC | inactive | 
15 | CC1(C)[C@@H]2CC[C@@]1(C)C(=O)C2 | inactive | 
16 | CCCCCCO | inactive | 
17 | O=C(Oc1ccccc1)c1ccccc1O | inactive | 
18 | CC(=O)OC1CCCCC1C(C)(C)C (stereo not drawn) | inactive | 
19 | C=C[C@@]1(C)CC(=O)[C@]2(O)[C@@]3(C)[C@@H](O)CCC(C)(C)[C@@H]3[C@H](O)[C@H](OC(C)=O)[C@@]2(C)O1 |  | 183 nM (active)
20 | CCCCCCCCCCCCCC(=O)OC(C)C | inactive | 
21 | CCCCOCCOC(=O)COc1ccc(Cl)cc1Cl | inactive | 
22 | Fc1ccc(Br)cc1 | inactive | 
23 | NC(=O)Nc1ccccc1 | inactive | 
24 | CC(C)(c1ccccc1)c1ccc(Nc2ccc(C(C)(C)c3ccccc3)cc2)cc1 | inactive | 
25 | O=C(O)c1ccc2c(c1)C(=O)OC2=O | inactive | 
26 | N#Cc1ccc(C(c2ccc(C#N)cc2)n2cncn2)cc1 | inactive | 
27 | CCC1COC(=O)O1 (stereo not drawn) | inactive | 
28 | CCOC(=O)c1ccccc1C | inactive | 
29 | CCCCNC(=S)NCCCC | inactive | 
30 | CCOC(=O)C1=NOC(c2ccccc2)(c2ccccc2)C1 | inactive | 
31 | CC(=O)OCc1ccccc1 | inactive | 
32 | CCCCC(CC)COC(=O)/C=C/c1ccc(OC)cc1 (stereo not drawn) | inactive | 

The molecules below were run against Retinoic acid receptor RXR-alpha (Homo sapiens) (UniProt P19793) (assay: OT_NURR1_NURR1RXRa_1440: Odyssey Thera (OT) 24-hour HEK293T Protein Complementation Assay for Nurr1/retinoid X receptor (RXR) (AID 2283386)).
Method in brief: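 Steps: fragment-tagged Nurr1 and RXRα expressed in HEK293T; compounds added; after 24 h, complemented reporter quantified by fluorescence intensity; signal increase over DMSO fitted as the single endpoint.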

Row | SMILES | outcome | AC50
33 | Cc1c(C(=O)c2c[nH]n(C)c2=O)ccc(S(C)(=O)=O)c1C1=NOCC1 | inactive | 
34 | CC(=O)/C=C/C1C(C)=CCCC1(C)C (stereo not drawn) | inactive | 
35 | CN(C)Cc1cc(CN(C)C)c(O)c(CN(C)C)c1 | inactive | 
36 | CCC[Si](OC)(OC)OC | inactive | 
37 | CCCCC(C=O)CC (stereo not drawn) | inactive | 
38 | CC1(C)[C@@H]2CC[C@@]1(C)C(=O)C2 | inactive | 
39 | CC(=O)c1ccccc1O | inactive | 
40 | CCCCCCO | inactive | 
41 | CC(=O)OC1CCCCC1C(C)(C)C (stereo not drawn) | inactive | 
42 | C=C[C@@]1(C)CC(=O)[C@]2(O)[C@@]3(C)[C@@H](O)CCC(C)(C)[C@@H]3[C@H](O)[C@H](OC(C)=O)[C@@]2(C)O1 |  | 396 nM (active)
43 | CCCCC(CC)COS(=O)(=O)O (stereo not drawn) | inactive | 
44 | CCCCCCCCCCCCCC(=O)OC(C)C | inactive | 
45 | O=C(OCCc1ccccc1)c1ccccc1 | inactive | 
46 | CCCCCCCCC(CO)CCCCCC (stereo not drawn) | inactive | 
47 | COc1cc(O)c(C(=O)c2ccccc2)cc1S(=O)(=O)O | inactive | 
48 | Fc1ccc(Br)cc1 | inactive | 

Row | SMILES | outcome | AC50
49 | NC(=O)Nc1ccccc1 | inactive | 
50 | O=C(O)c1ccc2c(c1)C(=O)OC2=O | inactive | 
51 | N#Cc1ccc(C(c2ccc(C#N)cc2)n2cncn2)cc1 | inactive | 
52 | CC(=O)OC(C)c1ccccc1 (stereo not drawn) | inactive | 
53 | CCCCCC(=O)OCC | inactive | 
54 | CCC1COC(=O)O1 (stereo not drawn) | inactive | 
55 | CCOC(=O)c1ccccc1C | inactive | 
56 | CCCCNC(=S)NCCCC | inactive | 
57 | O=C(O)C1CCC(C(=O)O)CC1 (stereo not drawn) | inactive | 
58 | CCC(C)(O)CCCC(C)C (stereo not drawn) | inactive | 
59 | CCOC(=O)C1=NOC(c2ccccc2)(c2ccccc2)C1 | inactive | 
60 | CCCC=C(C=O)CC | inactive | 
61 | CCCCC(CC)COC(=O)/C=C/c1ccc(OC)cc1 (stereo not drawn) | inactive | 
62 | O=C(O)CCC(=O)O | inactive | 
63 | C1CNCCN1 | inactive | 

— PubChem BioAssay (EPA / NIEHS)
